Drawing on PubChem BioAssay AID488847 (NMMLSC, 2010), this text covers inhibition of aptamer binding for 25 compounds.

Each structure is given as a SMILES string. Hit rate of the full screen: of about 330,000 compounds, about 1,900 (0.58%) were called active. This is one part of a sample in which actives are shown more often than they occur. Values without a mark were called inactive.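 How the source made its calls: active means inhibition of aptamer binding above 40%, roughly 3 SD of noise, on plates passing a quality check; inactive means the rest.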

The target in the experiment is Beta-adrenergic receptor kinase 1 (Homo sapiens) (UniProt P25098). As to the kind of experiment: compounds blocking aptamer binding on GRK2 – biochemical, human GRK2, bead flow cytometry, HTS, primary screen (AID 488847).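 Further: median bead fluorescence of bound FAM aptamer so fluorescent compounds give negative values.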 The note with it: FAM-aptamer displacement from GRK2, at 10 µM, stronger effect = higher value. A general note: Flow cytometry measures light scatter and fluorescence of single cells or particles in a stream.
Chain of Beta-adrenergic receptor kinase 1 (Homo sapiens) (P25098 whole entry, looked up): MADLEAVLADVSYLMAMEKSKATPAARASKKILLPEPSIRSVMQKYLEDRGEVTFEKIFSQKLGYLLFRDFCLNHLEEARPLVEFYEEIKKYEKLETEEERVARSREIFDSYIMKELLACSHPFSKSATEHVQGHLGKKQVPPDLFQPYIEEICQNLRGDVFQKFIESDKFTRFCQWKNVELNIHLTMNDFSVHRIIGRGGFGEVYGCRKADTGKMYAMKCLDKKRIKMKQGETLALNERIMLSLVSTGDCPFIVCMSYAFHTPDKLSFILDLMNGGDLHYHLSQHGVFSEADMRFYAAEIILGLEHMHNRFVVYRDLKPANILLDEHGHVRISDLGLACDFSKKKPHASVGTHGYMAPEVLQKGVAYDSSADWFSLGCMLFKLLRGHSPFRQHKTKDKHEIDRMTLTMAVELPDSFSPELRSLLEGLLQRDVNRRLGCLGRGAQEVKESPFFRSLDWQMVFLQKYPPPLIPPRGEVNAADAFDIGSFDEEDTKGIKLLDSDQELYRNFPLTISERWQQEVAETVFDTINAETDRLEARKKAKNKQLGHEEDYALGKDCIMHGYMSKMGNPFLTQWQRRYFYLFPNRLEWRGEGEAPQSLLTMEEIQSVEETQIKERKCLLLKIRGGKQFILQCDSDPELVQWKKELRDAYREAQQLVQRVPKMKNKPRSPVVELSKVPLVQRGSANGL
For the compound `O=C1CCCN1C(=O)COc1ccc([N+](=O)[O-])cc1`, the inhibition of aptamer binding is 1%. For the compound `O=C(COC(=O)c1ccc(O)cc1O)c1ccc2c(c1)OCCO2`, the inhibition of aptamer binding was 44% (active).

For `O=C(O)/C(=C/c1cccnc1)NC(=O)c1ccccc1`, the inhibition of aptamer binding is 53% (active). To `CCOC(=O)c1ccc(NC(=O)c2c(NCc3ccccc3)[nH]c(=O)[nH]c2=O)cc1` belongs 5%; to `Nc1cc(N2CCCCCC2)c2nonc2c1[N+](=O)[O-]`, 0%. The same measure for `Cc1ccc(CN2C(=O)N/C(=C/c3cc(C)n(-c4ccccn4)c3C)C2=O)cc1`: 1%; for `COc1ccc(CN2C3CCCC2CC(NC(=O)c2cccc(F)c2)C3)cc1` (stereo not given): 0%; for `CC1CCN(C(=S)NC2CC3CCC2C3)CC1` (stereo not given): 67% (active). To `O=C(CNC(=O)c1n[nH]c2ccccc12)Nc1cc(Cl)ccc1Cl` belongs 0%; to `Cc1ccc(C(=O)OCC(=O)N2CC(C)CC(C)C2)cc1S(=O)(=O)N1CCCCC1` (stereo not given), 2%; to `Cc1ccc(OCc2cc(C(=O)N(C)CCn3ccnc3C)no2)cc1C`, 4%.

Regarding `CCc1cc2c(=O)c(-c3nc4ccccc4n3C)c(CCCC(=O)O)oc2cc1OC(=O)C(C)(C)C`, the inhibition of aptamer binding was 1%.

On to `Cc1ccc(C(C)NC(=O)Cn2nc(C)c([N+](=O)[O-])c2C)cc1` (stereo not given), for which the inhibition of aptamer binding was 2%. Consider `Cc1noc(C)c1COc1ccccc1C(=O)N(C)CC(=O)Nc1cccc(F)c1`, for which the inhibition of aptamer binding was 1%. To `Cc1cccc(N2C(=O)c3ccc(C(=O)Nc4cccc(C(=O)O)c4)cc3C2=O)c1` belongs 0%. With `CC(C)CNC(=S)NNC(=O)c1ccccc1OC(F)F`, the inhibition of aptamer binding is 0%.

For the compound `Cc1ccc(S(=O)(=O)NCCSC(C)(C)C)cc1`, the inhibition of aptamer binding is 1%. In the case of `Cc1ccn2cc(C(=O)NC3CCN(Cc4ccccc4)CC3)nc2c1`, the inhibition of aptamer binding was 0%. To `O=C(Nc1nnc(-c2ccco2)o1)c1ccc(S(=O)(=O)N2CCOCC2)cc1` belongs 0%; to `Cc1ccc(S(=O)(=O)N2CCN(CC(=O)N/N=C/c3cc([N+](=O)[O-])ccc3Cl)CC2)cc1`, 0%; to `Cc1ccccc1CN1CCN(CC(=O)NCc2ccccn2)C1=O`, 51% (active). Take `CCC(C)(C(=O)Nc1ccccc1C)N(C(=O)CNC(C)=O)c1ccc(C)cc1` (stereo not given): the inhibition of aptamer binding was 1%. To `Cc1cccc(Cn2c(N3CCN(c4ccccc4)CC3)nc3c2c(=O)n(C)c(=O)n3C)c1` belongs 0%; to `Cc1ccc(OCC(=O)Oc2ccccc2[N+](=O)[O-])cc1`, 1%. The same measure for `COc1ccccc1S(=O)(=O)c1c(C)cc(C)[nH]c1=O`: 1%.
